Results reported in the supplement of paper PMC10127200.
“And” between values parts separate entries of the source, which are not always exact repeats. Equal entries are not always repeated. Structures can show the parent of a compound that is named as a salt.

Key:
Experiment in all cases: Euclidean distance of Cell Painting phenotypic profile (signed KS, 77 features) to DMSO centroid (dimensionless distance); 5 or 10 uM (library dependent); higher = stronger phenotypic change vs DMSO (phenoactivity)
Conditions in all cases: 48 h
786-O = test system: 786-O
How it was run: (§1)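 Library compounds were applied at 10 or 5 uM, depending on the library, with 0.1% DMSO final, for 48 h to five cancer lines and a healthy fibroblast line. After staining, cells were imaged confocally at 20X across 9 fields per well, and Harmony extracted 77 features, each scored as a signed Kolmogorov-Smirnov statistic against vehicle wells on the same plate. Phenoactivity is the Euclidean distance between each profile and the median vehicle profile, with profiles first plate-position corrected, correlation-weighted and averaged over replicates at the top dose.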

A549 = test system: A549
How it was run: as §1

DU145 = test system: DU145
How it was run: as §1

FB = test system: FB
How it was run: as §1

HEPG2 = test system: HEPG2
How it was run: as §1

OVCAR4 = test system: OVCAR4
How it was run: as §1

SMILES | Euclidean distance (786-O) | Euclidean distance (A549) | Euclidean distance (DU145) | Euclidean distance (FB) | Euclidean distance (HEPG2) | Euclidean distance (OVCAR4)
O=c1c2ccccc2oc2ccccc12 [Xanthone] | 1 | 1.28 | 1.24 | 1.02 | 0.607 | 1.14
O=C(COc1cccc2c(=O)[nH]ccc12)c1ccccc1 | 1.49 | 1.09 | 0.747 | 0.832 | 0.68 | 0.6
CC(C)NCC(O)COc1cccc2[nH]ccc12 (stereo not given) [Pindolol] | 0.941 | 0.858 | 0.721 | 1.06 | 0.588 | 0.895
O=C1C[C@@H](c2ccc(O[C@@H]3O[C@H](CO)[C@@H](O)[C@H](O)[C@H]3O)cc2)Oc2cc(O)ccc21 [Liquiritin] | 1.07 | 0.817 | 0.781 | 1.59 | 0.642 | 1.16
CC(=O)Nc1ccccc1 [Acetanilide] | 0.827 | 0.504 | 0.799 | 0.893 | 0.768 | 1.34
CCn1c(=O)c(-c2cc(NC(=O)Nc3ccccc3)c(F)cc2Br)cc2cnc(NC)cc21 [Ripretinib (DCC-2618)] | 2.86 | 3.27 | 2.91 | 3.89 | 2.27 | 3.18
CC#CC(=O)N1CC[C@@H](n2c(=O)n(-c3ccc(Oc4ccccc4)cc3)c3c(N)ncnc32)C1 [ONO-4059 (GS-4059) hydrochloride] | 1.09 | 0.871 | 1.8 | 1.99 | 0.863 | 0.627
CC(C)NC(=O)COc1cccc(-c2nc(Nc3ccc4[nH]ncc4c3)c3ccccc3n2)c1 | 2.53 | 3.23 | 3.11 | 2.67 | 1.76 | 2.43
CCC1=C(C)CN(C(=O)NCCc2ccc(S(=O)(=O)NC(=O)N[C@H]3CC[C@H](C)CC3)cc2)C1=O [Glimepiride] | 1.39 | 0.608 | 0.621 | 0.992 | 0.508 | 0.801
Cc1cc(C(C)(C)C)c(O)c(C(C)(C)C)c1 [Butylated hydroxytoluene] | 0.873 | 0.945 | 0.885 | 0.657 | 1.03 | 0.752
O=C(Nc1ccccc1)c1cc([N+](=O)[O-])ccc1Cl | 0.848 | 0.897 | 0.645 | 1.15 | 0.832 | 1.2
COc1ccccc1OCC(O)CN1CCN(CC(=O)Nc2c(C)cccc2C)CC1 (stereo not given) [Ranolazine] | 1.2 | 0.699 | 0.507 | 0.669 | 1.08 | 1.09
Cc1cccc(C)c1NC(=O)C1CCCCN1C (stereo not given) [Mepivacaine HCl] | 1.26 | 0.773 | 0.454 | 1.28 | 0.483 | 0.914
CC(COc1ccccc1)NC(C)C(O)c1ccc(O)cc1 (stereo not given) [Isoxsuprine hydrochloride] | 1.44 | 0.704 | 0.854 | 1.28 | 0.54 | 1.1
CC[C@H]1OC(=O)[C@H](C)[C@@H](O[C@H]2C[C@@](C)(OC)[C@@H](O)[C@H](C)O2)[C@H](C)[C@@H](O[C@@H]2O[C@H](C)C[C@H](N(C)C)[C@H]2O)[C@](C)(O)C[C@@H](C)/C(=N\OCOCCOC)[C@H](C)[C@@H](O)[C@]1(C)O [Roxithromycin] | 1.03 | 0.649 | 0.699 | 1.1 | 0.654 | 1.42
CCCCC(=O)O[C@H]1CC[C@H]2[C@@H]3CCc4cc(O)ccc4[C@H]3CC[C@]12C [Estradiol valerate] | 1.37 | 0.77 | 1.17 | 0.885 | 0.621 | 1.21
C=CC(=O)Nc1cccc(Oc2nc(Nc3ccc(N4CCN(C)CC4)cc3)ncc2Cl)c1 | 2.42 | 2.73 | 2.46 | 4.15 | 2.28 | 3.17
COc1ccc(C2OCC3C(c4cc(OC)c(OC)c(OC)c4)OCC23)cc1OC (stereo not given) [Magnolin] | 0.904 | 0.78 | 1.05 | 1.02 | 0.56 | 0.966
Cn1c(=O)cc(N2CCC[C@@H](N)C2)n(Cc2cc(F)ccc2C#N)c1=O [Trelagliptin succinate] | 0.808 | 1.21 | 1.04 | 1.06 | 0.54 | 1.49
Clc1ccc(C(Cn2ccnc2)OCc2ccsc2Cl)c(Cl)c1 (stereo not given) [Tioconazole] | 1.07 | 0.786 | 2.41 | 1.25 | 1.14 | 1.44

SMILES | Euclidean distance (786-O) | Euclidean distance (A549) | Euclidean distance (DU145) | Euclidean distance (FB) | Euclidean distance (HEPG2) | Euclidean distance (OVCAR4)
O=C(O)c1cccnc1Nc1cccc(C(F)(F)F)c1 [Niflumic acid] | 0.923 | 1.01 | 1.02 | 1.24 | 1.19 | 1.26
CC(COc1ccccc1Cc1ccccc1)N1CCCCC1 (stereo not given) [Benproperine phosphate] | 1.67 | 1.63 | 1.72 | 1.18 | 1.58 | 1.42
OC1CN(CCCOCCc2ccc3sccc3c2)C1 [Edonerpic maleate] | 0.947 | 0.582 | 0.87 | 1.18 | 0.525 | 0.97
CN(C)CCOC(=O)COc1ccc(Cl)cc1 [Meclofenoxate (Centrophenoxine) HCl] | 0.714 | 0.913 | 1.3 | 0.93 | 1.13 | 1.29
O=C(CCCN1CCN(c2ccccn2)CC1)c1ccc(F)cc1 [Azaperone] | 0.919 | 0.568 | 0.729 | 0.828 | 0.758 | 1.09
Nc1nc(N)c(N=O)c(OCC2CCCCC2)n1 | 1.11 | 1.58 | 0.998 | 1.01 | 0.792 | 1.38
CC(C)CC(N)=O [Isovaleramide] | 1.41 | 1.09 | 0.731 | 0.571 | 1.21 | 1.81
NS(=O)(=O)Cc1noc2ccccc12 [Zonisamide] | 1.61 | 0.951 | 0.986 | 0.762 | 0.835 | 1.9
CCN(CC)C(=O)N1CCN(C)CC1 [Diethylcarbamazine citrate] | 0.755 | 0.674 | 0.703 | 0.826 | 0.536 | 1.14
Nc1nc(NC2CC2)c2ncn([C@H]3C=C[C@@H](CO)C3)c2n1 [Abacavir sulfate] | 1.09 | 1.86 | 1.39 | 1.19 | 0.688 | 1.74
CCN(CC)CCCC(C)Nc1nc(C)cc(Nc2ccc3nc(C)cc(N)c3c2)n1 (stereo not given) | 0.637 | 0.976 | 0.753 | 0.932 | 2.01 | 1.16
NC(=O)[C@@H](CCC(F)(F)F)N(Cc1ccc(-c2ncon2)cc1F)S(=O)(=O)c1ccc(Cl)cc1 | 2.13 | 1.14 | 1.04 | 2.28 | 1.48 | 0.855
O=C(O)C1(c2ccc(-c3ccc(Cl)c(Cl)c3)c(F)c2)CC1 | 0.785 | 1.02 | 1.42 | 1.35 | 1.17 | 1.72
CNS(=O)(=O)Cc1ccc2[nH]cc(CCN(C)C)c2c1 [Sumatriptan Succinate] | 1.54 | 1.49 | 0.753 | 1.35 | 0.966 | 1.66
CCCCOCCOCCOCc1cc2c(cc1CCC)OCO2 [Piperonyl butoxide] | 0.659 | 1.99 | 0.875 | 0.892 | 1.06 | 1.04
COc1ccc(-c2cc3c(C)nc(N)nc3n([C@H]3CC[C@H](OCCO)CC3)c2=O)cn1 | 4.94 | 3.33 | 2.31 | 4.31 | 2.12 | 3.03
COc1cccc(-c2c(C)n(Cc3c(F)cccc3C(F)(F)F)c(=O)n(C[C@H](NCCCC(=O)O)c3ccccc3)c2=O)c1F [Elagolix Sodium] | 0.686 | 1.22 | 1.02 | 0.826 | 0.728 | 1.23
NC[C@H]1O[C@H](O[C@H]2[C@H](O)[C@@H](O[C@H]3O[C@H](CO)[C@@H](O)[C@H](N)[C@H]3O)[C@H](N)C[C@@H]2N)[C@H](O)[C@@H](O)[C@@H]1O [Kanamycin sulfate] | 1.57 | 0.801 | 1.16 | 0.974 | 2.18 | 1.35
CN(c1ncccc1CNc1nc(Nc2ccc3c(c2)CC(=O)N3)ncc1C(F)(F)F)S(C)(=O)=O | 1.25 and 2.75 | 3.05 and 1.62 | 2.34 and 1.3 | 3.61 and 1.66 | 2.58 and 1.31 | 3.25 and 1.45
CC1CCN(CC[C@H]2CCCN2S(=O)(=O)c2cccc(O)c2)CC1 | 0.546 | 0.904 | 0.705 | 1.11 | 1.48 | 0.827
